Test results as given in PubChem BioAssay (EPA / NIEHS).
Several values for one entry are separate records, joined by “and”; a condition that tells them apart may be missing. Identical values can stand only once. Records with an inconclusive call do not appear. Activity calls are given as the source filed them. How the source made its calls, unless noted: active means hit-call score of the fitted dose curve at least 0.9, where 1 is the maximum; inactive means score below 0.9.

Assays:
[1] = target: Glucocorticoid receptor (Homo sapiens) (UniProt P04150); assay: ATG_GR_TRANS: Attagene TRANS-FACTORIAL HepG2 Assay for human Glucocorticoid Receptor (GR) (AID 2282978; active means hit-call score of the fitted dose curve at least 0.9, where 1 is the maximum;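 further: activators score as hits since higher reporter transcript over DMSO is fitted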); details: HepG2 Attagene TRANS GR reporter, mRNA transcription
Glucocorticoid receptor (Homo sapiens), sequence (P04150 whole entry, looked up, the tested form may be a part): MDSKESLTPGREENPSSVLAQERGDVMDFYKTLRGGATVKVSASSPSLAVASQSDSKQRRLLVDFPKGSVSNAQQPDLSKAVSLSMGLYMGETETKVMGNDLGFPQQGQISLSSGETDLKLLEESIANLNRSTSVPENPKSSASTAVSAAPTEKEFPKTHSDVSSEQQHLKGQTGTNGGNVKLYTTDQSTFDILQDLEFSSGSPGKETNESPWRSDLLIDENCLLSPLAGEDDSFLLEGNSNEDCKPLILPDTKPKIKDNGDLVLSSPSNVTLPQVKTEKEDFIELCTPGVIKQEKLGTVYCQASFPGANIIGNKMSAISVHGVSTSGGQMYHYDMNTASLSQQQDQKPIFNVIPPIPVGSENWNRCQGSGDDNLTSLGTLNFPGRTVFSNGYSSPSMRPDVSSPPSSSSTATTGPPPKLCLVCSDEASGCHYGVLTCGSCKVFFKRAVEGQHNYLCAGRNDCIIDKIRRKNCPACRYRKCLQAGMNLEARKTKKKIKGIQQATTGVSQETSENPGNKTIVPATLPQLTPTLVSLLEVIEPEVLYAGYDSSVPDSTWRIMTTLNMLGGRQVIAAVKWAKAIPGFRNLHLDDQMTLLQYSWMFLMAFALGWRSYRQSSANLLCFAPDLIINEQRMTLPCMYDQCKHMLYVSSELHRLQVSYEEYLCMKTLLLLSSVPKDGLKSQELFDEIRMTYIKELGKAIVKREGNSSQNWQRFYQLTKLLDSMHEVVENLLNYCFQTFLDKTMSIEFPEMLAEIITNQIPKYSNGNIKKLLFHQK
Summary of the method: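 HepG2 cells transiently transfected with multiplexed reporter units in which chimeric NR-GAL4 proteins drive GAL4-UAS reporters; 24 h compound exposure. Reporter mRNA measured by RT-PCR, 6-FAM labelling, HpaI digestion and capillary electrophoresis; gain-of-signal fitted versus DMSO.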

[2] = target: Oxysterols receptor LXR-alpha (Homo sapiens) (UniProt Q13133); assay: ATG_LXRa_TRANS: Attagene TRANS-FACTORIAL HepG2 Assay for human Liver X Receptor alpha (LXRa) (AID 2282980; active means hit-call score of the fitted dose curve at least 0.9, where 1 is the maximum); details: HepG2 Attagene TRANS reporter, LXRa transactivation
Oxysterols receptor LXR-alpha (Homo sapiens), sequence (Q13133 whole entry, looked up): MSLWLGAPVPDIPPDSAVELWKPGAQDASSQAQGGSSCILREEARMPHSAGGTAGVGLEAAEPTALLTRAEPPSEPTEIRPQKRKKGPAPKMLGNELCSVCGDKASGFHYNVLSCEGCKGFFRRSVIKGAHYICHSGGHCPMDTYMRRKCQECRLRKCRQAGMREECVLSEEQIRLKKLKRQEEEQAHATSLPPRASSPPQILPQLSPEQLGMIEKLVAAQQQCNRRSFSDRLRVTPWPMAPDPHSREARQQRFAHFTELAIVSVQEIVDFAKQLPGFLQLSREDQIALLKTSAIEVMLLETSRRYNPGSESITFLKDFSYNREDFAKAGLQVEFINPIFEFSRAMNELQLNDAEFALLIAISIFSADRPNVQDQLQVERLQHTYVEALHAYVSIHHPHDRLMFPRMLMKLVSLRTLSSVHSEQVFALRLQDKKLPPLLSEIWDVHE
Summary of the method: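 Transient HepG2 transfectants, 24 h dosing, RT-PCR/CE mRNA reporter quantitation; gain-of-signal vs DMSO.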

[3] = target: Oxysterols receptor LXR-beta (Homo sapiens) (UniProt P55055); assay: ATG_LXRb_TRANS: Attagene TRANS-FACTORIAL HepG2 Assay for human Liver X Receptor beta (LXRb) (AID 2282981; active means hit-call score of the fitted dose curve at least 0.9, where 1 is the maximum); details: HepG2 Attagene TRANS GAL4-LXRb reporter, mRNA
Oxysterols receptor LXR-beta (Homo sapiens), sequence (P55055 whole entry, looked up, the tested form may be a part): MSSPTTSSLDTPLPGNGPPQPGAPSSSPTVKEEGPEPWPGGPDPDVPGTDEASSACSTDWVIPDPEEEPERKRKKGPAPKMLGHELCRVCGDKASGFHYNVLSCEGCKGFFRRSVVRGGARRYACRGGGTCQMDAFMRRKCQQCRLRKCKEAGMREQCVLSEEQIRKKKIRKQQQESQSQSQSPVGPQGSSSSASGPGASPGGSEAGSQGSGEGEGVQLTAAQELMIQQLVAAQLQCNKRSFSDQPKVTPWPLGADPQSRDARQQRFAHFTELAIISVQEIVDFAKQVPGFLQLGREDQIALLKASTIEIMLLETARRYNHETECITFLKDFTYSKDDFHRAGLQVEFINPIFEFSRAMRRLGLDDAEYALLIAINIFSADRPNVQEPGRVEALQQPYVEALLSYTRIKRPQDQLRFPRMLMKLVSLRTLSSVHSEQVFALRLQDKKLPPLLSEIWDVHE
Summary of the method: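 After 24 h chemical treatment of transfected HepG2 cells carrying exogenous NR-Gal4 chimeras, reporter mRNA was quantified by fluorescent RT-PCR and capillary electrophoresis; activity taken as increase over DMSO controls.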

[4] = target: Hepatocyte nuclear factor 4-alpha (Homo sapiens) (UniProt P41235); assay: ATG_HNF4a_TRANS: Attagene TRANS-FACTORIAL HepG2 Assay for human Hepatocyte Nuclear Factor 4 alpha (HNF4a) (AID 2282982; active means hit-call score of the fitted dose curve at least 0.9, where 1 is the maximum); details: HepG2 HNF4a transactivation reporter, mRNA readout
Hepatocyte nuclear factor 4-alpha (Homo sapiens), sequence (P41235 whole entry, looked up, the tested form may be a part): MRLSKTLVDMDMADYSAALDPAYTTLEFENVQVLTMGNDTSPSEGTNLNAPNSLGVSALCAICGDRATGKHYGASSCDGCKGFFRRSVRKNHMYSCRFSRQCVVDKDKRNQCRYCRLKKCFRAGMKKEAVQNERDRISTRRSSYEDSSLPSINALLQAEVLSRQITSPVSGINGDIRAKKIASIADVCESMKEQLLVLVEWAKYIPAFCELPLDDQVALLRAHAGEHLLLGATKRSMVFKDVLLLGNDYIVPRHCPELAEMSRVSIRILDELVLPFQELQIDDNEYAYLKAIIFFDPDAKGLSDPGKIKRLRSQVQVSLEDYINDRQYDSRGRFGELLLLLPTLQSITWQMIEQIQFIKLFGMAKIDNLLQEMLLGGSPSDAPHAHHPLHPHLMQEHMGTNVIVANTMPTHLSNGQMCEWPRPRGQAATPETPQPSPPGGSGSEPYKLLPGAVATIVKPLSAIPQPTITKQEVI
Summary of the method: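 Activity of an exogenous HNF4a–Gal4 fusion scored as induced GAL4-UAS reporter transcripts after 24 h chemical exposure of transfected human HepG2 cells. Read-out via RT-PCR with 6-FAM labelling and capillary electrophoresis; rise over DMSO baseline.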

[5] = ATG_M_32_TRANS: Attagene TRANS-FACTORIAL HepG2 Assay for M32 Transcription Factor (Internal Marker) (AID 2282984; active means hit-call score of the fitted dose curve at least 0.9, where 1 is the maximum;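 further: transcript level of a background control reporter unit measured by RT-PCR and capillary electrophoresis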); details: HepG2 Attagene TRANS M32 internal marker reporter
Summary of the method: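 Internal background reporter in transfected HepG2: after 24 h chemical exposure, RNA reverse-transcribed, reporter cDNA amplified, fluorescently labelled and HpaI-cut, then sized by capillary electrophoresis. Gain of signal fitted against DMSO control.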

[6] = target: Nuclear receptor subfamily 4 group A member 2 (Homo sapiens) (UniProt P43354); assay: ATG_NURR1_TRANS: Attagene TRANS-FACTORIAL HepG2 Assay for human Nuclear Receptor Related Protein 1 (NURR1) (AID 2282985; active means hit-call score of the fitted dose curve at least 0.9, where 1 is the maximum); details: HepG2 Attagene TRANS reporter, mRNA readout
Nuclear receptor subfamily 4 group A member 2 (Homo sapiens), sequence (P43354 whole entry, looked up, the tested form may be a part): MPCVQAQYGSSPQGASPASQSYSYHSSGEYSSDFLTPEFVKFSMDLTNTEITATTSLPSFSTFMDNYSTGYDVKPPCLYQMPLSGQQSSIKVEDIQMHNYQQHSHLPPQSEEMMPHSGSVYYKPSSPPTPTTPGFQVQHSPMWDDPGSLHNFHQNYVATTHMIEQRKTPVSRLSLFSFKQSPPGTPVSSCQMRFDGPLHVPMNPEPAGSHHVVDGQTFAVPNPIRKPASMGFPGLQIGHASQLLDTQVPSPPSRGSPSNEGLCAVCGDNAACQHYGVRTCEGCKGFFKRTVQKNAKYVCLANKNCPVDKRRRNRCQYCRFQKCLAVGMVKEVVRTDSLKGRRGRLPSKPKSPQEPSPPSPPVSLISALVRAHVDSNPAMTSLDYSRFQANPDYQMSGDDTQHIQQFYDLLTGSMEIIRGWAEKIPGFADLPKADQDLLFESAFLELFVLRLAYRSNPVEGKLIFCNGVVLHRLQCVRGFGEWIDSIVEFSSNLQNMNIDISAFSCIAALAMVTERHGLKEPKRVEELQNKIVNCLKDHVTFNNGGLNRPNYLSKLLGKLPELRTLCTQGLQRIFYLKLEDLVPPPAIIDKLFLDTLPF
Summary of the method: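 Reporter transcript induction, measured by RT-PCR with fluorescent labelling, HpaI digestion and capillary electrophoresis, after 24 hr dosing of human HepG2 cells transiently expressing an exogenous NR-Gal4 fusion with GAL4-UAS-driven reporters; DMSO as baseline.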

[7] = target: Transcriptional activator Myb (Homo sapiens) (UniProt P10242); assay: ATG_Myb_CIS: Attagene CIS-FACTORIAL HepG2 Assay for human Myeloblastosis (Myb) Proto-Oncogene Transcription Factor (AID 2282986); details: HepG2 Attagene CIS-FACTORIAL Myb reporter transcription; actives raise or lower the signal
Transcriptional activator Myb (Homo sapiens), sequence (P10242 whole entry, looked up): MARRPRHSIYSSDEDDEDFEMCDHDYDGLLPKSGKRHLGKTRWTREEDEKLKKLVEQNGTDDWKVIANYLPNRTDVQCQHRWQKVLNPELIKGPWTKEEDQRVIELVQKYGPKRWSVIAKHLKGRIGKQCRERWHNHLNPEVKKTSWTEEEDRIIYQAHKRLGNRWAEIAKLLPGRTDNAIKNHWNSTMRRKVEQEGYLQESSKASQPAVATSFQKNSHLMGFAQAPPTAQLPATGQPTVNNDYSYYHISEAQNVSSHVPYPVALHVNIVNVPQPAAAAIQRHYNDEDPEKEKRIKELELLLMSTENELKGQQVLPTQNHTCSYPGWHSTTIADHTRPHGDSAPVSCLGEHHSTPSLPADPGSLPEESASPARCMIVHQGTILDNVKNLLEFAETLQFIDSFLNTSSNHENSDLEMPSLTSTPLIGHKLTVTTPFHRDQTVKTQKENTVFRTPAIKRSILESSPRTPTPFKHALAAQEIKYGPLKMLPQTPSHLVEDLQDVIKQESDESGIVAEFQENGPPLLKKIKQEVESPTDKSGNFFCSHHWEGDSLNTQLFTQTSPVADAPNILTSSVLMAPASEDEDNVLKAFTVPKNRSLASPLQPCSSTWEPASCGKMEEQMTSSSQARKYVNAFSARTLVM
Summary of the method: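 HepG2 cells were transiently transfected with cis-regulated multiple reporter transcription units reflecting endogenous Myb activity, then exposed to compound for 24 hours. Reporter mRNA was measured by RT-PCR with capillary electrophoresis; bidirectional fitting versus DMSO baseline.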

[8] = target: Nuclear respiratory factor 1 (Homo sapiens) (UniProt Q16656); assay: ATG_NRF1_CIS: Attagene CIS-FACTORIAL HepG2 Assay for human Nuclear Respiratory Factor 1 (NRF1) Orphan Gene (AID 2282987); details: HepG2 NRF1 cis-element reporter, Attagene multiplex; actives raise or lower the signal
Nuclear respiratory factor 1 (Homo sapiens), sequence (Q16656 whole entry, looked up): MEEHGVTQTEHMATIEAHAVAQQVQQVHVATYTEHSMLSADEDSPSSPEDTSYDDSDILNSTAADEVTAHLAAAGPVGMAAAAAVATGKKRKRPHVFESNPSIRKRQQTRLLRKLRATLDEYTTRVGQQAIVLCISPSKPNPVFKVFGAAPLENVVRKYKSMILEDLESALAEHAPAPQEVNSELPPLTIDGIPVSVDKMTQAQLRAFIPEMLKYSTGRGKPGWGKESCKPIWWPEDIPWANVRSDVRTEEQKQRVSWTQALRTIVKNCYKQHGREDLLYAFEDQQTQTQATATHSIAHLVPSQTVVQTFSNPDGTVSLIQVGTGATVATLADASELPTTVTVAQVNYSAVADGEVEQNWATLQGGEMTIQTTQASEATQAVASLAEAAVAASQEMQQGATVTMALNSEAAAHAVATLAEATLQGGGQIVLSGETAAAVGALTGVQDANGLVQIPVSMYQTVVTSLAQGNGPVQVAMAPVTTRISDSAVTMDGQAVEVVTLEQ
Summary of the method: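 HepG2 cells transiently transfected with multiple reporter transcription units under cis-regulatory promoter control, so endogenous transcription-factor activity is read. After 24 h compound exposure, reporter mRNA quantified by RT-PCR, fluorescent labelling, HpaI digestion and capillary electrophoresis; bidirectional fitting versus DMSO.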

[9] = ATG_NFI_CIS: Attagene CIS-FACTORIAL HepG2 Assay for human Nuclear Factor I (NFI) (AID 2282989); details: HepG2 cis-regulatory reporter, NFI response element transcription; actives raise or lower the signal
Summary of the method: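 HepG2 cells transiently transfected with cis-element-driven multiplexed reporter transcription units, dosed for 24 h. Reporter mRNA quantified by RT-PCR, fluorescent labelling, HpaI digestion and capillary electrophoresis; bidirectional fit versus DMSO baseline.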

[10] = ATG_NRF2_ARE_CIS: Attagene CIS-FACTORIAL HepG2 Assay for human Nuclear Factor Erythroid 2 Related Factor 2 (NFR2) response to Antioxidant Response Elements (ARE) (AID 2282992); details: HepG2 Attagene ARE/NRF2 reporter, transcription factor activity; actives raise or lower the signal;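 on AC50: reporter mRNA level measured by RT-PCR and capillary electrophoresis fluorescence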
Summary of the method: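 Fluorescence intensity of reporter-specific cDNA fragments, separated by capillary electrophoresis, reflects mRNA induction in transfected HepG2 cells at 24 h. Activity is fitted bidirectionally, DMSO serving as baseline.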

[11] = ATG_Oct_MLP_CIS: Attagene CIS-FACTORIAL HepG2 Assay for human Octamer-Binding Transcription Factor (Oct) (AID 2282993); details: HepG2 Attagene cis-factorial Oct reporter, mRNA; actives raise or lower the signal
Summary of the method: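 HepG2 cells transiently transfected with cis-promoter-driven multiplexed reporter transcription units, dosed for 24 h. Reporter mRNA quantified by RT-PCR, fluorescent labelling, HpaI digestion and capillary electrophoresis; bidirectional fits versus DMSO baseline.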

[12] = target: Cellular tumor antigen p53 (Homo sapiens) (UniProt P04637); assay: ATG_p53_CIS: Attagene CIS-FACTORIAL HepG2 Assay for human p53 Transcription Factor (AID 2282994); details: HepG2 p53 cis-element reporter, Attagene mRNA; actives raise or lower the signal
Cellular tumor antigen p53 (Homo sapiens), sequence (P04637 whole entry, looked up): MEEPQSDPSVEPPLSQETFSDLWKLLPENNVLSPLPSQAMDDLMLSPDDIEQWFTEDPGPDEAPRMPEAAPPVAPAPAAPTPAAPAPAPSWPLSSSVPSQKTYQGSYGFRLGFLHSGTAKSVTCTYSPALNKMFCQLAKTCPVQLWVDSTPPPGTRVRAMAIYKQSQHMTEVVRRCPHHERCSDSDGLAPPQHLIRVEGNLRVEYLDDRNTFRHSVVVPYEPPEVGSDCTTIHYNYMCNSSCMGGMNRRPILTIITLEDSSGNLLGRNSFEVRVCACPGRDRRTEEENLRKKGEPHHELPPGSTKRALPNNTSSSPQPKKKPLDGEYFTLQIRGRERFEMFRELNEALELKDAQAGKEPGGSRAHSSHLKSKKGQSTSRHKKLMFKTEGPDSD
Summary of the method: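 Transiently transfected HepG2 (multiple cis reporter transcription units); exposure 24 h; reporter RNA via RT-PCR, 6-FAM extension, 2 h HpaI digest at 37 C, CE detection; DMSO baseline.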

[13] = target: Myc proto-oncogene protein (Homo sapiens) (UniProt P01106); assay: ATG_Myc_CIS: Attagene CIS-FACTORIAL HepG2 Assay for human Myelocytomatosis (Myc) Proto-Oncogene Transcription Factor (AID 2282990); details: HepG2, Attagene cis-reporter transcription factor activity; actives raise or lower the signal
Myc proto-oncogene protein (Homo sapiens), sequence (P01106 whole entry, looked up): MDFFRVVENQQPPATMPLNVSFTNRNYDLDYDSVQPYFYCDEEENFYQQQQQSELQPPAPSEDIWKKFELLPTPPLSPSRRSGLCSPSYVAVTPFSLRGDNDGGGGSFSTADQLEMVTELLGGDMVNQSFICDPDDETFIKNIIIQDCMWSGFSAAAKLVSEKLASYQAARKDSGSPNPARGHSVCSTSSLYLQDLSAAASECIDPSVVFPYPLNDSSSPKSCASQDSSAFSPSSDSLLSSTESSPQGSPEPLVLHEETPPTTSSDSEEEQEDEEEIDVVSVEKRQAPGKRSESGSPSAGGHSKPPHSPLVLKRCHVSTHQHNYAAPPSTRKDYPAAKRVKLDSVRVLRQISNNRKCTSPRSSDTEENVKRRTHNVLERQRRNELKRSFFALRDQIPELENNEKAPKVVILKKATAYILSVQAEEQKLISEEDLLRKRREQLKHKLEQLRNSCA
Summary of the method: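 Cells of the HepG2 human liver line bear multiple cis-driven reporter transcription units. Reporter mRNA after 24 h exposure is reverse-transcribed, amplified, labelled and resolved by capillary electrophoresis, with gain- or loss-of-signal fitting relative to DMSO.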

[14] = ATG_NF_kB_CIS: Attagene CIS-FACTORIAL HepG2 Assay for human Nuclear Factor Kappa B (NF-kB) (AID 2282991); details: HepG2 Attagene cis-factorial NF-kB reporter mRNA; actives raise or lower the signal
Summary of the method: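 HepG2 cells transiently transfected with multiplexed cis-element reporter units measuring endogenous transcription factor activity; reporter mRNA read 24 h after dosing by RT-PCR, fluorescent labelling, HpaI digestion and capillary electrophoresis. Bidirectional fit against DMSO baseline.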

[15] = ATG_M_06_TRANS: Attagene TRANS-FACTORIAL HepG2 Assay for M06 Transcription Factor (Internal Marker) (AID 2282983; active means hit-call score of the fitted dose curve at least 0.9, where 1 is the maximum;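 further: reporter transcript level by RT-PCR then capillary electrophoresis fluorescence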); details: HepG2 Attagene TRANS M06 internal marker reporter
Summary of the method: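 Human liver HepG2 cells bearing transiently transfected chimeric NR-GAL4 reporter units were treated with chemicals for 24 h. Total RNA was reverse-transcribed, reporter sequences amplified and labelled, then quantified by capillary electrophoresis. Activity was fitted upward relative to DMSO.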

[16] = BSK_3C_TissueFactor: BioMAP Diversity Plus: 3C Assay for Tissue Factor Biomarker Activity (AID 2282997); details: BioMAP 3C HUVEC, tissue factor biomarker readout; actives raise or lower the signal
Summary of the method: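 Cells used were primary human umbilical vein endothelial cells. They were dosed with chemical, and after 24 h Tissue Factor was quantified by ELISA. Curves were fitted bidirectionally with DMSO as baseline.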

[17] = BSK_3C_uPAR: BioMAP Diversity Plus: 3C Assay for Urokinase-type plasminogen activator receptor (uPAR) Biomarker Activity (AID 2282998); details: BioMAP 3C HUVEC, uPAR biomarker ELISA; actives raise or lower the signal
Summary of the method: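 Human umbilical vein endothelial primary cells were exposed to test chemical for 24 h. Cell-surface uPAR was then quantified by ELISA, and responses were fitted bidirectionally against DMSO as negative control and baseline.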

[18] = BSK_3C_VCAM1: BioMAP Diversity Plus: 3C Assay for Vascular cell adhesion molecule 1 (VCAM1) Biomarker Activity (AID 2282999); details: BioMAP 3C HUVEC, VCAM1 ELISA, cytokine-stimulated; actives raise or lower the signal
Summary of the method: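 Activity fitted in both directions relative to DMSO, with ELISA measurement of the surface marker on primary HUVEC (3C) at 24 h post-treatment; parallel SRB staining (0.1% SRB, TCA-fixed, 560 nm) flagged overt cytotoxicity.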

Measured: AC50

CCOC(=O)[C@H](O)[C@@H](O)C(=O)OCC
not listed: [13] | [14] | [15] | [16] | [17] | [18]
inactive: all other assays above

C=CC(=O)OCCCCCCCCCC
active: [10] 94.5 µM
inactive: [1] | [2] | [6] | [7] | [8] | [13] | [14] | [11] | [12]

O=c1c(O)c(-c2ccc(O)cc2O)oc2cc(O)cc(O)c12
inactive: [1] | [3] | [4] | [6] | [7] | [8] | [9] | [10] | [11] | [12]

Cc1ccc(S(=O)(=O)N=C=O)cc1
not listed: [2] | [3] | [5] | [16] | [17] | [18]
inactive: all other assays above

C=C(C)C(=O)OCCOC(=O)C(=C)C
not listed: [2] | [3] | [6] | [16] | [17] | [18]
inactive: all other assays above

c1ccc(Nc2cccc3ccccc23)cc1
inactive: [1] | [3] | [15] | [5] | [6] | [14]
active: [7] 33.4 µM | [8] 52.1 µM | [9] 50.1 µM | [13] 46.7 µM | [10] 33.4 µM | [11] 53.3 µM | [12] 57.1 µM | [16] 36.1 µM and 34.1 µM | [17] 27.6 µM and 24.7 µM | [18] 36.8 µM and 36.9 µM

C[Si]1(C)O[Si](C)(C)O[Si](C)(C)O[Si](C)(C)O[Si](C)(C)O1
not listed: [2] | [4] | [6] | [8] | [16] | [17] | [18]
inactive: all other assays above

CC(C)(CO)COC(=O)C(C)(C)CO
inactive: [1] | [3] | [4] | [5] | [7] | [9] | [13] | [10] | [11] | [12]

CC(C)(C)N
not listed: [2] | [5] | [9] | [16] | [17] | [18]
inactive: all other assays above
